Measured values published in ChEMBL document CHEMBL4513216, “Probing the Open Global Health Chemical Diversity Library for Multistage-Active Starting Points for Next-Generation Antimalarials” (ACS Infect Dis, 2020).
About 2,100 (3.2%) of roughly 65,000 compounds showed an effect of 50% or more. The median lay at about -52%. Many of the other results were omitted from the sample, so strong results are more common in it than they were.

System: Plasmodium falciparum
Assay: Screen against P. falciparum Asexual Blood Stage (ABS), at 5uM
Assay type: functional, Dd2
Details: tested at 5 uM

Row | SMILES | INHIBITION [%]
1 | COCC1CC2(CCN(Cc3ccccn3)CC2)CN1C(C)C (stereo unspecified) | 9.58
2 | Cn1cc(N2CCC3(CCN(Cc4cccnc4)C3)C2=O)cn1 (stereo unspecified) | -35.8
3 | O=C1CO[C@H]2CN(Cc3ccccc3Br)C[C@@H]2N1 | 7.05
4 | Clc1cc(Cl)cc(CN2CCC(NCc3ncc[nH]3)CC2)c1 | 84.7
5 | CC(C)NC(=O)N1CCOC2(CNC2)C1 | -131
6 | Cc1ccc(CN2CC[C@@H]3[C@@H]2CCN3C(=O)Cc2cccs2)o1 | -34.3
7 | Brc1ccc(CN2CCC(NCc3ncc[nH]3)CC2)cc1 | 83.5
8 | Cc1ncsc1CN1CCO[C@H]2[C@H](Oc3ccccn3)CC[C@@H]21 | -24.4
9 | CC(C)(C)c1cc(CN2C[C@@H]3CC[C@H]2CN(Cc2ccccn2)C3)n[nH]1 | 74.1
10 | COCCN1CCC12CCN(C(=O)Cc1cccs1)C2 (stereo unspecified) | -9.04
11 | O=C(N[C@@H]1CN[C@@H]2CCCO[C@@H]21)c1cscn1 | 14
12 | COc1cc(N2CCC[C@]3(C(=O)O)CN(C(C)C)C[C@@H]3C2)ncn1 | -85.1
13 | CSc1ccc(CNC2CCN(CCc3ccncc3)CC2)cc1 | 93
14 | CNc1cc(C)nc(N2C[C@H](C3CC3)[C@@H](N)C2)n1 | 88.3
15 | Cc1cnn(CC2CCCN2Cc2nc(C)c3ccccc3n2)c1 (stereo unspecified) | 78
16 | Cc1noc(C)c1CN1C[C@@H]2CN(C(=O)c3cscn3)C[C@@H]2C1 | -82.3
17 | CCC1CN(CC(=O)NCCN2CCCCCC2)c2ccccc2S1 (stereo unspecified) | 73.8
18 | c1ccc(O[C@@H]2CO[C@@]3(CCCN(CC4CCOCC4)C3)C2)nc1 | 3.78
19 | Cc1cc(CN2C[C@@H]3CN(C(=O)c4ccsc4)CCO[C@@H]3C2)no1 | -12.1
20 | COC[C@]12COC[C@H]1CN(Cc1cccnc1OC)C2 | -130
21 | c1ccc(CN2CCO[C@H]3[C@H](OCCN4CCCC4)CC[C@@H]32)nc1 | 30
22 | COCCNc1nc2c(c(NCCc3cccs3)n1)CCNCC2 | 81.9
23 | CCn1ccnc1CN1CCCN(C(=O)Cc2ccccc2C)CC1 | -41.3
24 | Cc1cccc(CN2C[C@H](OCc3csc(C)n3)[C@H]3COC[C@H]32)n1 | -75.9
25 | Cc1nccn1CCCN1CCCC(c2ccccc2)C1 (stereo unspecified) | 77.8
26 | CCC(CO)N(Cc1cccc(O)c1)Cc1ccccc1C (stereo unspecified) | 75.2

Row | SMILES | INHIBITION [%]
27 | Cc1ccnc(CC(C)N(C)Cc2ccc3c(c2)OCCO3)c1 (stereo unspecified) | -56.5
28 | O=C(NCC1CC1)C1CCC2(CCNCC2)C1 (stereo unspecified) | -31.3
29 | c1cnc(N2CCCC3(CCN(Cc4ccncc4)C3)C2)nc1 (stereo unspecified) | -63.1
30 | CCN(CCN(C)C)c1nc(CCN)nc2sc(C)c(C)c12 | 89.8
31 | COCCN1CCC2(C1)CN(c1ncc(F)cn1)C2 | -81.1
32 | CN(C)C[C@@H]1C[C@@H]2CN(c3ncc(F)cn3)CC[C@@H]2N1C | 12.3
33 | Fc1ccccc1C1(CNC2CCOC3(CCOCC3)C2)CCCC1 (stereo unspecified) | 76.3
34 | Cc1c[nH]c(CN2CCC3(CCCN(Cc4ccc(F)c(F)c4)C3)C2)n1 (stereo unspecified) | 80.3
35 | Fc1cnc(N2CCOC3(CCN(Cc4ccsc4)CC3)C2)nc1 | 81.6
36 | CCOC(=O)[C@@H]1[C@@H](c2ccccc2)CN2CCN(C(=O)C3CC3)C[C@H]12 | -91.7
37 | CCC1CCCCN1CCc1ccncc1 (stereo unspecified) | -81.4
38 | Nc1ncccc1CN1C[C@H]2CC[C@@H](C1)N(CC1CC1)C2=O | -61.3
39 | c1cncc(OC[C@@]23CCC[C@@H]2CN(CC2CCOCC2)C3)c1 | 39
40 | COc1ncccc1CN1CCC2[C@H]1CCN2CCN(C)C (stereo partly specified) | 53.9
41 | O=C(c1cnccn1)N1CCN2C[C@H](Oc3cccnc3)C[C@H]2C1 | -106
42 | O=S(=O)(c1ccc(Cl)cc1)N1C[C@@H]2CCN[C@@H]2C1 | 82
43 | Cc1cc(NC2CC3(CCN(Cc4cscn4)C3)C2)ncn1 (stereo unspecified) | 19.4
44 | O=C1CO[C@@H]2CN(Cc3ccncc3)C[C@H]2N1Cc1ccncc1 | -52.2
45 | CC(C)CN1CCC(NCCNc2cccnc2)CC1 | 79.1
46 | CCc1[nH]c(C2(N)CCCC2)nc(=O)c1C | -32.3
47 | Fc1cnc(N2CCOCC3(CCCNC3)C2)nc1 (stereo unspecified) | -11.2
48 | COCC1CC2(CCN(CC3CC3)CC2)CN1Cc1ccccn1 (stereo unspecified) | 42.4
49 | COCCN1CCCC2(CCC(=O)N2Cc2cccnc2)C1 (stereo unspecified) | -66.3
50 | Cc1nc(CN2CCN(C(=O)Cc3cccc(Cl)c3)CC2)no1 | -18.4
51 | CN1CCOC(CN(C(=O)CN2CCCC2=O)c2nccs2)C1 (stereo unspecified) | -55.7
